This note sets out measurements from PubChem BioAssay (EPA / NIEHS).

A word on the AC50: it is the midpoint of the concentration-response curve, whichever way the signal moves.

Assay [1] in a line: APR_HepG2_NuclearSize_24hr: Apredica 24-hour HepG2 Assay for Nuclear Size (AID 2282907). The following applies: high-content imaging, actives raise or lower the signal. The gist of the method:
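Nuclear size is measured by fluorescence high-content imaging of Hoechst-labelled HepG2 nuclei after 24 hr of treatment (0.39–200 uM, 0.5% DMSO). Cells are fixed in 3.7% formaldehyde before staining, and DMSO serves as the baseline for bidirectional curve fitting.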

Assay [2] in a line: APR_HepG2_CellLoss_24hr: Apredica 24-hour HepG2 Assay for Cell Loss (AID 2282908).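 On AC50: fit in both directions so a hit may be cell loss or gain.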 As to conditions: high-content imaging. The essentials:
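Nuclear count serves as the viability measure: treated cells are fixed, permeabilized and labelled with Hoechst 33342, and six images per well are analysed to identify valid nuclei. Doses span 0.39–200 uM, and activity in either direction is scored against DMSO.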

Assay [3] is described as follows: APR_HepG2_MicrotubuleCSK_24hr: Apredica 24-hour HepG2 Assay for Microtubule CSK Stabilty (AID 2282909). The following applies: HepG2 microtubule cytoskeleton imaging, actives raise or lower the signal. The essentials:
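Compounds were applied to HepG2 cells for 24 hours across 0.39–200 uM in duplicate, with final DMSO at 0.5% v/v. Fixed, permeabilized cells were labeled for alpha-tubulin and nuclei, and tubulin fluorescence was quantified by imaging, fitted bidirectionally against DMSO.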

A short description of assay [4]: APR_HepG2_MitoticArrest_24hr: Apredica 24-hour HepG2 Assay for Mitotic Arrest (AID 2282910). As to conditions: high-content imaging, actives raise or lower the signal. The essentials:
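HepG2, 24 hr dosing, 0.39–200 uM, 0.5% DMSO final. Formaldehyde-fixed, Triton-permeabilised, anti-phospho-histone H3 plus Hoechst. ArrayScan imaging at 20x; bidirectional fit vs DMSO baseline.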

Assay [5] is described as follows: APR_HepG2_MitoMembPot_24hr: Apredica 24-hour HepG2 Assay for Mitochondrial Membrane Potential (AID 2282911). As to conditions: imaging, actives raise or lower the signal. The essentials: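 HepG2 human liver cells were exposed 24 hr to compounds at 0.39–200 uM (final DMSO 0.5% v/v) in duplicate. MitoTracker Red CMXRos (250 nM, 30 min) was loaded before formaldehyde fixation; fluorescence was imaged by ArrayScan HCS and fitted bidirectionally versus DMSO.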

The nature of assay [6]: APR_HepG2_MitoMass_24hr: Apredica 24-hour HepG2 Assay for Mitochondrial Mass (AID 2282912). As to conditions: high-content imaging, actives raise or lower the signal. The essentials: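 After 24 hr of treatment at 0.39 to 200 uM, HepG2 cells take up 250 nM MitoTracker Red CMXRos for 30 min and are then fixed with 3.7% formaldehyde. Per-well images are quantified, and any change in either direction is scored against solvent.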

A short description of assay [7]: APR_HepG2_p53Act_24hr: Apredica 24-hour HepG2 Assay for p53 Activation (AID 2282913).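 Further: p53 protein immunofluorescence averaged per cell in HepG2 with Hoechst nuclei.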 The following applies: high-content imaging, actives raise or lower the signal. The gist of the method:
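HepG2 cells exposed 24 hr to compounds at 0.39–200 uM (10 concentrations, duplicate), final DMSO 0.5% v/v. After formaldehyde fixation and Triton permeabilization, p53 was immunolabeled (sheep anti-p53, Cy5 secondary) with Hoechst 33342 nuclear counterstain, then imaged by high-content fluorescence microscopy.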

Assay [8] in a line: APR_HepG2_CellCycleArrest_72hr: Apredica 72-hour HepG2 Assay for Cell Cycle Arrest (AID 2282914). The following applies: high-content imaging, actives raise or lower the signal. The essentials: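 HepG2 cells were exposed to compounds at 0.39–200 uM (0.5% v/v DMSO final, duplicates) for 72 hr, fixed in 3.7% formaldehyde, permeabilized and stained with Hoechst 33342. Nuclear DNA content was quantified by high-content imaging; gain or loss of signal was fitted bidirectionally against DMSO.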

Assay [9] in a line: APR_HepG2_CellLoss_72hr: Apredica 72-hour HepG2 Assay for Cell Loss (AID 2282915). The following applies: high-content imaging. The gist of the method:
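HepG2 cells exposed 72 h to compound at 0.39–200 uM (10 concentrations, duplicate) in 0.5% DMSO. Fixed with 3.7% formaldehyde and Hoechst 33342-stained. Imaged at 20x; nuclear count gives cell number, fitted bidirectionally versus DMSO.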

The nature of assay [10]: APR_HepG2_P-H2AX_72hr: Apredica 72-hour HepG2 Assay for H2AX Phosphorylation (AID 2282916).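 Further: phospho-histone H2A.x immunostain intensity per cell marking DNA damage.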 The following applies: imaging, actives raise or lower the signal. The essentials: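 Human hepatoma HepG2 cells are dosed across ten concentrations (0.39 to 200 uM, 0.5% v/v DMSO) and incubated 72 hr. Phospho-histone H2A.x is then detected by antibody staining alongside c-Jun and Hoechst, and quantified by automated fluorescence imaging.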

A short description of assay [11]: APR_HepG2_MitoMembPot_72hr: Apredica 72-hour HepG2 Assay for Mitochondrial Membrane Potential (AID 2282917). The following applies: imaging, actives raise or lower the signal. The gist of the method: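 HepG2 cells dosed 72 hr with compound at 0.39–200 uM in duplicate, 0.5% v/v DMSO final. Mitochondria stained with 250 nM MitoTracker Red CMXRos for 30 min before formaldehyde fixation, imaged by high-content fluorescence; bidirectional fit versus DMSO.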

Assay [12] can be described thus: APR_HepG2_MitoticArrest_72hr: Apredica 72-hour HepG2 Assay for Mitotic Arrest (AID 2282918). As to conditions: high-content imaging, actives raise or lower the signal. The essentials: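 HepG2 cells were exposed for 72 hr to compound at 0.39–200 uM (10 concentrations, duplicate) in 0.5% v/v DMSO, fixed in 3.7% formaldehyde, immunostained for phospho-histone H3 with Hoechst 33342 and imaged by high-content fluorescence; bidirectional fits versus DMSO.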

Assay [13] in a line: APR_HepG2_MicrotubuleCSK_72hr: Apredica 72-hour HepG2 Assay for Microtubule CSK Stabilty (AID 2282919). The following applies: HepG2 microtubule cytoskeleton, high-content imaging, actives raise or lower the signal. The gist of the method:
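HepG2, 72 hr cmpd exposure, 0.39–200 uM (10 pts, duplicate), 0.5% DMSO. 3.7% formaldehyde fix, 0.5% Triton perm, anti-alpha-tubulin/Cy5 plus Hoechst. HCS fluorescence intensity; bidirectional fit vs DMSO baseline; taxol as positive control.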

Assay [14] can be described thus: APR_HepG2_P-H2AX_24hr: Apredica 24-hour HepG2 Assay for H2AX Phosphorylation (AID 2282920). The following applies: high-content imaging, actives raise or lower the signal. The gist of the method: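 HepG2 human liver cells were exposed for 24 hr to compounds at 0.39–200 uM in duplicate, with 0.5% v/v DMSO final. Fixed cells were immunostained for phospho-histone H2A.x plus Hoechst 33342, imaged by HCS fluorescence, and fitted bidirectionally against DMSO.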

Assay [15] can be described thus: APR_HepG2_StressKinase_72hr: Apredica 72-hour HepG2 Assay for Stress Kinase (AID 2282921). As to conditions: HepG2 stress kinase (phospho-c-Jun) imaging, actives raise or lower the signal. The gist of the method:
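After a 72 h compound treatment spanning 0.39 to 200 uM, formaldehyde-fixed cells are labelled for phosphorylated c-Jun and nuclei, imaged by automated fluorescence microscopy, and activity is fitted in both directions relative to DMSO controls.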

The nature of assay [16]: APR_HepG2_StressKinase_24hr: Apredica 24-hour HepG2 Assay for Stress Kinase (AID 2282922). The following applies: HepG2 stress kinase (phospho-c-Jun) imaging, actives raise or lower the signal. The gist of the method:
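Read-out: phospho-c-Jun immunofluorescence (Cy3 secondary) quantified by high-content imaging at 20x, nuclei defined by Hoechst 33342. Human HepG2 liver cells dosed 24 hr, 0.39–200 uM, DMSO 0.5% v/v; gain or loss of signal fitted relative to DMSO.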

The nature of assay [17]: APR_HepG2_MitoMass_72hr: Apredica 72-hour HepG2 Assay for Mitochondrial Mass (AID 2282924).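 Further: MitoTracker Red CMXRos stain intensity per cell imaged as mitochondrial mass.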 The following applies: high-content imaging, actives raise or lower the signal. The gist of the method:
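Read-out: MitoTracker Red fluorescence intensity from automated imaging (20x, six fields per well) in human HepG2 liver cells. Dosing ran 72 hr, 0.39–200 uM, 0.5% DMSO; bidirectional curve fitting versus DMSO baseline.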

Assay [18] can be described thus: APR_HepG2_NuclearSize_72hr: Apredica 72-hour HepG2 Assay for Nuclear Size (AID 2282925). As to conditions: high-content imaging, actives raise or lower the signal. The gist of the method:
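Read-out: nuclear diameter from Hoechst 33342 images (ArrayScan, 20x, six fields/well), via cell-cycle image analysis. HepG2 were dosed 0.39–200 uM for 72 hr in 0.5% DMSO. Bidirectional fit relative to DMSO.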

Assay [19] is described as follows: APR_HepG2_p53Act_72hr: Apredica 72-hour HepG2 Assay for p53 Activation (AID 2282923).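 Further: average cellular p53 protein immunofluorescence intensity in HepG2 cells.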 The following applies: high-content imaging, actives raise or lower the signal. The essentials:
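Imaging-based endpoint: after 72 hr compound exposure (up to 200 uM, 0.5% DMSO), fixed and permeabilized monolayers were labelled with anti-p53 antibody and imaged; signal change in either direction was fitted relative to DMSO controls.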

The source made the active and inactive calls. How the source made its calls: active means hit-call score of the fitted dose curve at least 0.9, where 1 is the maximum; inactive means score below 0.9.

In the case of `CCOC(=O)C(C)Oc1ccc(Oc2nc3ccc(Cl)cc3o2)cc1` (stereo not drawn), the compound was called inactive in assay [1], in assay [2], in [3], in assay [4], in assay [5] and in [6]. For the same compound, the call in [7], in assay [8], in [10], in [11], in assay [12] and in assay [13] was inactive. For the same compound, the compound was called inactive in assay [14], in assay [15], in assay [16], in assay [17] and in [18]. Also, the AC50 in assay [9] was 90.1 µM (active).
With `CCC(C)OC(=O)N1CCCCC1CCO` (stereo not drawn), the compound was classed as inactive in assay [1], in [2], in assay [3], in assay [4], in [5] and in assay [6]. In addition, the call in [7], in assay [8], in assay [9], in assay [10], in assay [11] and in [12] was inactive. Also, the call in assay [13], in assay [14], in assay [15], in assay [16], in assay [17] and in [18] was inactive.
With `CCOC(=O)[C@H](C)Oc1ccc(Oc2nc3ccc(Cl)cc3o2)cc1`, the result in [1], in assay [2], in [3], in assay [4], in [6] and in assay [7] was inactive. Also, the result in [8], in [10], in [11], in assay [12], in assay [13] and in assay [14] was inactive. The call in assay [15], in assay [16], in assay [19], in [17] and in [18] was inactive. In addition, the AC50 is 96.7 µM (active) in [5] and 117 µM (active) in assay [9].
`CCOC(=O)COc1cc(-n2ncc(C(F)(F)F)c(C)c2=O)c(F)cc1Cl`: the result in [1], in [2], in assay [3], in assay [4], in assay [5] and in [6] was inactive. Also, the result in assay [7], in assay [8], in assay [9], in assay [10], in [11] and in assay [12] was inactive. Moreover, the call in assay [13], in [14], in assay [15], in [16], in assay [17] and in assay [18] was inactive.
Turning to `C=CCOC(Cn1ccnc1)c1ccc(Cl)cc1Cl` (stereo not drawn), the outcome in assay [1], in assay [3], in [4], in [5], in assay [6] and in assay [7] was inactive. The compound was classed as inactive in assay [8], in assay [10], in assay [11], in assay [14], in assay [15] and in assay [16]. The result in assay [17] and in [18] was inactive. In addition, the AC50 in [2] was 55.8 µM (active); in assay [9], 78.2 µM (active); in assay [12] it was 78.5 µM (active); in assay [13], 43.1 µM (active).
In the case of `CCCCC(CC)CN1C(=O)C2C3C=CC(C3)C2C1=O` (stereo not drawn), the compound was classed as inactive in assay [1], in [2], in assay [4], in assay [5], in [6] and in assay [7]. The call in assay [8], in [10], in [11], in assay [12], in [14] and in assay [15] was inactive. For the same compound, the compound was called inactive in [16], in [17] and in [18]. In addition, the figures for the half-maximal activity concentration (AC50) in assay [3], in assay [9] and in assay [13] were 72.3 µM (active), 93.2 µM (active) and 85.7 µM (active), respectively.
Take `CN(C)C(=O)Nc1ccc(Cl)c(Cl)c1`: the compound was called inactive in assay [1], in assay [2], in [3], in [4], in assay [5] and in [6]. Moreover, the result in assay [7], in assay [8], in [9], in assay [10], in assay [12] and in assay [13] was inactive. The compound was classed as inactive in assay [14], in assay [15], in assay [16], in assay [19], in [17] and in assay [18]. Moreover, the AC50 in [11] is 15.7 µM (active).
